Compound activity as filed in PubChem.
This is a sample that favours compounds with a hit; in the whole collection about 19% have one here.
HT1080-NT tox: qHTS for induction of synthetic lethality in tumor cells producing 2HG: qHTS for the HT-1080-NT fibrosarcoma cell line | HT-1080-NT fibrosarcoma viability, CellTiter-Glo ATP luminescence, 48 h | Potency, µM (titrated, usually from 46.1 µM), without a hit: top-dose activity, negative = less viability, usual class: cytotoxic | hit rate 1.6% among 360,000 | AID 686970, 2013;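 note: NT is the 2HG producing partner of a matched IDH1 knockdown line; potency is the fitted concentration of half-maximal effect; 0% = DMSO-treated cells and -100% = media-only wells without cells; nearly all actives have a fitted effect of over 55% in size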
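Luminescent CellTiter-Glo readout after 48 hours of compound exposure at 37 degrees C defined viability of HT-1080-NT cells. Activity was normalized to DMSO wells and cell-free media wells; concentration-response curves were fitted and assigned curve classes.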
IL1B secr inh: qHTS for Inhibitors of Inflammasome Signaling: IL-1-beta AlphaLISA Primary Screen; THP-1 LPS/ATP IL-1B secretion, AlphaLISA, 16 h; hits give low values; activity change, % at 57.5 µM; hit rate 4.7% among 360,000; AID 743279, 2014; in the data active = activity change below about -50%; inconclusive = mostly about -30% to -49%
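THP-1 cells pretreated 1 hr with compounds (up to 57.5 uM final), then stimulated with LPS (250 ng/mL final) plus ATP (1.25 mM final); secreted IL-1B measured by AlphaLISA after 16 hr, decreased signal indicating inhibition.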
TDP1 cell CPT: qHTS for Inhibitors of human tyrosyl-DNA phosphodiesterase 1 (TDP1): qHTS in cells in presence of CPT | hit rate 12% among 420,000 | AID 686979, 2013 | chicken DT40 Tdp1-/-;hTDP1 cells + 20 nM CPT, ATP luminescence, 48 h | Potency, µM (series often up to 46.2 µM), inactives show at the top dose activity change, negative = growth inhibition, hits mostly inhibitors; note: potency is the fitted concentration of half-maximal effect; nearly all actives have a fitted effect of over 55% in size
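Cell growth measured by CellTiter-Glo luminescence after a minimum 48 h, 37 C compound exposure with 20 nM CPT in Tdp1-knockout DT40 cells stably expressing hTDP1, seeded 400/well; qHTS titration format.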
TDP1 cell noCPT: qHTS for Inhibitors of human tyrosyl-DNA phosphodiesterase 1 (TDP1): qHTS in cells in absence of CPT; DT40 Tdp1-/- hTDP1 cells, no CPT, ATP luminescence, 48 h; Potency, µM (series often up to 46.2 µM), for the others: at the top dose activity change, negative = growth inhibition, most hits filed as inhibitors; hit rate 15% among 420,000; AID 686978, 2013; note: potency is the fitted concentration of half-maximal effect; nearly all actives have a fitted effect of over 55% in size
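No-CPT arm: Tdp1-/-;hTDP1 DT40 cells (400/well) plus compounds, incubated ≥48 hr at 37 °C. Readout CellTiter-Glo luminescence.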
HT1080 IDH1KD tx: qHTS for induction of synthetic lethality in tumor cells producing 2HG: qHTS for the HT-1080-IDH1KD cell line | hit rate 2% among 360,000 | HT-1080 IDH1 knockdown viability, ATP luminescence, 48 h | Potency, µM (series often up to 46.1 µM), for the others: at the highest dose activity, negative = toxicity, most hits filed as cytotoxic | AID 686971, 2013;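 note: potency is the fitted concentration of half-maximal effect; 0% = DMSO wells and -100% = cell-free medium wells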
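CellTiter-Glo luminescence after 48 h compound exposure at 37 degrees C of IDH1-knockdown HT-1080 cells in 5% FBS RPMI. %Activity scaled between DMSO wells and cell-free media wells, with curves fitted and assigned curve classes.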
* = called active by the depositor; ? = inconclusive; · = not tested or not shown; [ ] = another dose, or the depositor's remark. Unless noted, calls come from the whole dose curve; as a rule, active = well fitted curve in the direction sought with a large enough effect; inconclusive = small, poorly fitted or top-dose-only effect, or another doubt; inactive = no such curve, though single readings can be large; an effect the other way counts as inactive or inconclusive. Unless noted, % is set by controls: 0 for no effect and ±100 for the full control effect.

SMILES	HT1080-NT tox	IL1B secr inh	TDP1 cell CPT	TDP1 cell noCPT	HT1080 IDH1KD tx
Cc1cc(Cl)c2oc(C(=O)N3CCN(c4ccncc4)CC3)c(C)c2c1	11.6µM*	-88.2*	20.6µM*	13µM*	11.6µM*
CC(C)(C)OC(=O)C[C@@H]1C/C=C\C[C@H](CC(=O)N[C@H](CO)Cc2ccccc2)C(=O)N[C@@H](Cc2c[nH]c3ccccc23)COC1=O	1.8%	-6.9	25.9µM*	?	-3.1%
COc1cccc(-n2c(SCC(=O)Nc3ccc4c(c3)CCC4)nc3ccccc3c2=O)c1	-9.1%	1.3	?	9.2µM*	-14.5%
Cc1ccc(-n2ncc(C(=O)NCc3ccco3)c2C2CCN(C(=O)OC(C)(C)C)CC2)cc1C	·	·	16.4µM*	?	·
CN(C)c1cc[n+](CC(=O)Nc2cccc([N+](=O)[O-])c2)cc1	-6.1%	1.3	?	3.26µM*	-19.4%
C=CCc1cccc(CNc2c(C)cc(C)cc2C)c1O	8.8%	-18.8	-5.6%	?	13.6%
CS(=O)(=O)c1ccc(C(=O)OCC(=O)NC(=O)C2COc3ccccc3O2)cc1[N+](=O)[O-] (configuration not stated)	7.0%	-58.8*	16.4µM*	18.4µM*	-0.1%
Cc1ccc(S(=O)(=O)Nc2ccc(-n3cnnn3)cc2)c(C)c1	0.3%	15.1	?	?	0.1%
Cc1cn([C@H]2C[C@H](O)[C@@H](CNC(=O)CNC(=O)CN)O2)c(=O)[nH]c1=O	2.4%	13.9	2.9%	0.3%	0.4%
COc1ccc(CCNCC2C(Oc3ccc(Cl)cc3)C(=O)N2c2ccccc2C)cc1OC (configuration not stated)	?	-72.6*	?	23.1µM*	?
COc1ccc(C2CC(=O)C=C3c4ccc(OC)cc4CCC32)cc1 (configuration not stated)	11.3%	20.0	?	25.9µM*	11.7%
Cc1cccc(OCC(=O)NCCCNC(=O)c2ccc(C)nc2)c1	-3.1%	14.5	2.5%	-0.4%	1.1%
COc1cc(/C=C2/SC(=S)N(CCC(=O)Nc3ccc(C(=O)O)cc3)C2=O)cc(OC)c1OC	-7.1%	?	9.2%	12.9%	-1.8%
COc1cc2cncnc2cc1OCCCCC(N)=O	0.3%	·	1.7%	1.0%	18.3%
Cc1ccc(C)c(N2CCN(C(=O)c3cc4sccc4n3C)CC2)c1	?	-16.5	?	?	?
Cc1nn(Cc2c(Cl)cccc2Cl)c(C)c1N	9.3%	14.5	-4.1%	-12.2%	6.7%
CCCn1c(C)cc(/C=C(\C#N)C(=O)OCC(=O)Nc2cccc(OC)c2)c1C	-17.1%	-2.2	?	?	-15.6%
CCOC(=O)C1=CN(Cc2ccco2)S(=O)(=O)N(CC)C1c1ccc(C(F)(F)F)cc1 (configuration not stated)	-2.7%	-7.2	23.1µM*	16.4µM*	2.3%
O=C(CCN1C(=O)/C(=C/c2ccccc2Cl)SC1=S)NCCCN1CCOCC1	3.4%	-8.7	?	?	-9.2%
COc1ccc2nc(NS(=O)(=O)c3ccc(C)cc3)c(Nc3cc(Cl)ccc3OC)nc2c1	·	·	?	23.1µM*	·
Cc1ccc2c(c1)c(=O)c1ccccc1n2CCCC(=O)Nc1ccc(C)c(C)c1	·	·	23.1µM*	23.1µM*	·
O=C(O)CCCCCN1C(=O)/C(=C\c2cn(-c3ccccc3)nc2-c2cccs2)SC1=S	-18.5%	0.0	?	-18.1%	-25.3%
COc1ccc(C(=O)c2sc3nc(-c4ccccc4)ccc3c2N)cc1	4.5%	-25.9	-53.7%	-52.6%	-23.0%
CCCCN(CC)C(=O)c1cc2c(=O)n3cccc(C)c3nc2n1C	·	·	?	16.4µM*	·
